According to PubChem BioAssay (Tox21):
Records with an inconclusive call do not appear. The source made the active and inactive calls. Calls come from the whole dose curve; as a rule, active = well fitted cell-killing curve with a large enough effect in the repeat runs; inconclusive = weak or mixed curves; inactive = flat fitted curve, though single readings scatter.

Test: qHTS RealTime-Glo MT Cell Viability Assay in HepG2 cells - 32 hour (AID 1224877); note: nearly all actives have a fitted effect of over 55% in size
Details: RealTime-Glo luminescence; series mostly up to 76.8 µM; activity change, negative = cytotoxic: at the top concentration
Text: U.S. Tox21 Program National Center for Advancing Translational Sciences [NCATS] NIH Chemical Genomics Center [NCGC] U.S. Environmental Protection Agency [EPA] National Institutes of Environmental Health Sciences [NIEHS] National Toxicology Program [NTP] U.S. Food and Drug Administration [FDA] Tox21 Assay Overview: Measure of cell viability is critical in the cell-base assay. Analysis of cell viability is necessary for the characterization of cell responses to cytotoxic drugs and environmental stress. A RealTime-Glo MT Cell Viability Assay to monitor cell viability in real time of continues cell culture during 40 hours of compound treatment was used to screen Tox21 10K library compounds in HepG2 cells. The RealTime-Glo MT Cell Viability Assay is a nonlytic, homogeneous, bioluminescent method to measure cell viability in real time using a simple, plate-based method. The assay involves adding NanoLuc luciferase and a cell-permeant prosubstrate to cells in culture. Viable cells reduce the proprietary prosubstrate to generate a substrate for NanoLuc luciferase. This substrate diffuses from cells into the surrounding culture medium, where it is rapidly used by the NanoLuc Enzyme to produce a luminescent signal. The signal correlates with the number of viable cells, making the assay well suited for cytotoxicity studies.
Tox21 Assay Protocol Summary: The mixture of HepG2 cell suspension and reagents were dispensed at 600cells/6 ul/well in 1536-well tissue culture treated black solid bottom plates using a Multidrop dispenser. After the assay plates were incubated at a 37 C/5% CO2 incubator for 5 hours, 23 nL of compounds dissolved in DMSO, positive and negative controls was transferred to the assay plate by a pintool work station. The plates were incubated at 37 C for 40 hours. The luminescence intensity were measured at 0h, 8h, 16h, 24h, 32h and 40h time points using ViewLux plate reader during compound treatment.
% is set by controls: 0 for no effect and ±100 for the full control effect.

Compound	activity change, negative = cytotoxic
NS(=O)(=O)c1cc2c(cc1C(F)(F)F)NC(Cc1ccccc1)NS2(=O)=O (stereo not given)	0.192% [at 35.3 µM] (inactive)
N#CC1(O)CCCCC1	0.347% (inactive)
CC(C)(C)C(=O)/C=C/c1ccc(Cl)cc1	-0.753% (inactive)
OCCCCCCO	0.518% (inactive)
C/C=C1\C(=O)C[C@H]2[C@@H]3CCC4=CC(=O)CC[C@]4(C)[C@H]3CC[C@]12C	-12.7% [at 35.3 µM] (inactive)
C#CC(C)(O)CC(C)C (stereo not given)	0.908% (inactive)
COc1cc(C(=O)N2CCOCC2)cc(OC)c1OC	2.08% [at 35.3 µM] (inactive)
COc1cccc(Br)c1	2.44% (inactive)
OC1OC[C@@H](O)[C@H](O)[C@H]1O (stereo not given in full)	1.35% (inactive)
C#CC(O)CCCCC (stereo not given)	4.88% (inactive)
CC1=CC(=O)CCC1	1.11% (inactive)
CC(=O)OC(C)(C)C	1.65% (inactive)
N#CCN(CC#N)CCN(CC#N)CC#N	0.472% (inactive)
CC(C)c1ccc2oc3nc(N)c(C(=O)O)cc3c(=O)c2c1	1.64% [at 35.3 µM] (inactive)
O=S(=O)(O)c1ccccc1O	0.665% (inactive)
NC(N)=NS(=O)(=O)c1ccc(N)cc1	-0.843% [at 35.3 µM] (inactive)
CCCCCCC(=O)OCC	-0.197% (inactive)
CC(C)(C)N(CCO)CCO	-0.12% (inactive)
CC1(C)OC(=O)Nc2ccc(Br)cc21	0.866% [at 35.3 µM] (inactive)
COC(=O)[C@H]1[C@H]2C[C@@H]3c4[nH]c5cc(OC)ccc5c4CCN3C[C@H]2C[C@@H](OC(=O)COc2ccc(OC)cc2)[C@@H]1OC	0.0324% [at 35.3 µM] (inactive)

Compound	activity change, negative = cytotoxic
O=[N+]([O-])c1ccc(Oc2ccc([N+](=O)[O-])cc2)cc1	-3.43% (inactive)
C=CC(=O)OCCCCCC	1.74% (inactive)
COC(=O)C1=C(C)NC(C)=C(C(=O)OCC(C)=O)C1c1ccccc1[N+](=O)[O-] (stereo not given)	-7.69% [at 35.3 µM] (inactive)
NC(=O)Nc1nc2ccccc2[nH]1	-1.07% (inactive)
Oc1cc(O)c2c(c1)O[C@H](c1ccc(O)c(O)c1)[C@H](O)C2	-2.96% [at 35.3 µM] (inactive)
C=C(C)C(=O)NCCC[N+](C)(C)C	-0.0267% (inactive)
C1=C\CC/C=C\CC/C=C\CC/1	2.41% (inactive)
Nc1ncnc2c1ncn2Cc1c(F)cccc1Cl	1.52% [at 35.3 µM] (inactive)
CCCOc1ccccc1-c1nc2n[nH]nc2c(=O)[nH]1	0.106% [at 35.3 µM] (inactive)
CCC(C)(C)C1CCC(OC)CC1 (stereo not given)	1.84% (inactive)
CC1=CC(C)C(C=O)C(C)C1 (stereo not given)	1.82% (inactive)
CCCc1ccccc1O	0.272% (inactive)
O=C(O)/C=C/c1ccc(Cn2ccnc2)cc1	2.07% [at 35.3 µM] (inactive)
C1COCCO1	0.239% (inactive)
Nc1[nH]c(=O)ncc1F	2.45% [at 35.3 µM] (inactive)
C=CCSCC1Nc2cc(Cl)c(S(N)(=O)=O)cc2S(=O)(=O)N1 (stereo not given)	-1.03% [at 35.3 µM] (inactive)
COC(=O)c1ccc(C(=O)OC)c(C(=O)OC)c1	-4.74% (inactive)
CCC(C)OC(=O)N1CCCCC1CCO (stereo not given)	-0.0997% (inactive)
CCN1CCN(c2cc3c(cc2F)c(=O)c(C(=O)O)cn3C2CC2)CC1	7.58% [at 35.3 µM] (inactive)
O=C(O)C1CCC1	2.08% [at 35.3 µM] (inactive)
